Assay results reported in PubChem BioAssay (NCATS).
Inconclusive results are not listed. Active and inactive are the calls of the source. Calls come from the whole dose curve; as a rule, active = well fitted curve in the direction sought with a large enough effect; inconclusive = small, poorly fitted or top-dose-only effect, or another doubt; inactive = no such curve, though single readings can be large; an effect the other way counts as inactive or inconclusive.

How the values were obtained:
[1] = qHTS of pediatric cancer cell lines to identify multiple opportunities for drug repurposing: Confirmatory screen for control Hh wild type fibroblast cells (AID 1347121); note: nearly all actives have a fitted effect of over 70% in size
Outline: (§1)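 Cells (500-1,000/well) rested 5 h, then received compounds for 48 h; metabolically active cells were measured by CellTiter-Glo luminescence. Final concentrations spanned up to 46 µM (MIPE, 11-point) or 0.59 nM-46 µM (NPC, 8-point) in primary screens, 11-point in follow-ups.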

[2] = qHTS of pediatric cancer cell lines to identify multiple opportunities for drug repurposing: Confirmatory screen for U-2 OS cells (AID 1347122); note: potency is the fitted concentration of half-maximal effect; nearly all actives have a fitted effect of over 65% in size
Outline: as §1

[3] = qHTS of pediatric cancer cell lines to identify multiple opportunities for drug repurposing: Confirmatory screen for Rh41 cells (AID 1347123);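 note: potency is the fitted concentration of half-maximal effect; 48 h compound exposure; nearly all actives have a fitted effect of over 60% in size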
Outline: as §1

[4] = test system: Zika virus NS2B-NS3 protease; assay: Primary screen GU AMC qHTS for Zika virus inhibitors (AID 1347154); note: nearly all actives have a fitted effect of over 70% in size; note: potency is the fitted concentration of half-maximal effect
Outline: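 Fluorogenic AMC-substrate cleavage by noncovalent NS2B-NS3 protease complex (25 nM, pH 8.0 Tris buffer with Tween 20) followed for 15 minutes at room temperature (~20% conversion). Percent inhibition from ex340/em450 signal change, fitted by 4-parameter Hill equation.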

[5] = qHTS of pediatric cancer cell lines to identify multiple opportunities for drug repurposing: Confirmatory screen for MG 63 (6-TG R) cells (AID 1347119); note: nearly all actives have a fitted effect of over 55% in size; note: potency is the fitted concentration of half-maximal effect
Outline: as §1

[6] = qHTS of pediatric cancer cell lines to identify multiple opportunities for drug repurposing: Confirmatory screen for RD cells (AID 1347124);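 note: cells exposed to compound for 48 h before viability readout; nearly all actives have a fitted effect of over 65% in size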; note: potency is the fitted concentration of half-maximal effect
Outline: as §1

[7] = qHTS of pediatric cancer cell lines to identify multiple opportunities for drug repurposing: Confirmatory screen for Rh18 cells (AID 1347125); note: nearly all actives have a fitted effect of over 55% in size; note: potency is the fitted concentration of half-maximal effect
Outline: as §1

[8] = qHTS of pediatric cancer cell lines to identify multiple opportunities for drug repurposing: Confirmatory screen for Saos-2 cells (AID 1347127); note: nearly all actives have a fitted effect of over 60% in size; note: potency is the fitted concentration of half-maximal effect
Outline: as §1

[9] = qHTS of pediatric cancer cell lines to identify multiple opportunities for drug repurposing: Confirmatory screen for OHS-50 cells (AID 1347128);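 note: compound exposure lasted 48 h at 37 degrees C; nearly all actives have a fitted effect of over 55% in size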; note: potency is the fitted concentration of half-maximal effect
Outline: as §1

[10] = test system: Zika virus NS2B-NS3 protease (linked construct); assay: Primary screen NINDS Rhodamine qHTS for Zika virus inhibitors (AID 1347160); note: nearly all actives have a fitted effect of over 55% in size; note: potency is the fitted concentration of half-maximal effect
Outline: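 Purified linked NS2B-NS3 protease (NS2B hydrophilic domain joined to NS3 protease by flexible linker), 25 nM in 10 mM Tris-HCl pH 8.0, 0.01% Tween 20. Compounds titrated, 15 min preincubation at room temperature; 1.5 microM Rhodamine110 substrate, FITC fluorescence change over 15 min.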

[11] = qHTS of pediatric cancer cell lines to identify multiple opportunities for drug repurposing: Confirmatory screen for Rh30 cells (AID 1347126); note: nearly all actives have a fitted effect of over 55% in size; note: potency is the fitted concentration of half-maximal effect
Outline: as §1

[12] = qHTS of pediatric cancer cell lines to identify multiple opportunities for drug repurposing: Confirmatory screen for SK-N-SH cells (AID 1347129);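 note: cells exposed to compound for 48 h before viability read; nearly all actives have a fitted effect of over 60% in size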; note: potency is the fitted concentration of half-maximal effect
Outline: as §1

[13] = test system: Zika virus NS2B-NS3 protease (unlinked complex); assay: Primary screen GU Rhodamine qHTS for Zika virus inhibitors: Unlinked NS2B-NS3 protease assay (AID 1347159); note: nearly all actives have a fitted effect of over 60% in size; note: potency is the fitted concentration of half-maximal effect
Outline: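 Noncovalent NS2B hydrophilic domain–NS3 protease domain complex (25 nM) preincubated 15 min at room temperature with compounds (up to 114 microM) in 10 mM Tris-HCl pH 8.0, 0.01% Tween 20; 1.5 microM Rhodamine110 substrate added, fluorescence change over 15 min fitted to Hill equation.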

[14] = target: Furin (Homo sapiens) (UniProt P09958); assay: Furin counterscreen qHTS for Zika virus inhibitors (AID 1347149); note: nearly all actives have a fitted effect of over 70% in size; note: potency is the fitted concentration of half-maximal effect
Sequence of Furin (Homo sapiens) (P09958 whole entry, looked up): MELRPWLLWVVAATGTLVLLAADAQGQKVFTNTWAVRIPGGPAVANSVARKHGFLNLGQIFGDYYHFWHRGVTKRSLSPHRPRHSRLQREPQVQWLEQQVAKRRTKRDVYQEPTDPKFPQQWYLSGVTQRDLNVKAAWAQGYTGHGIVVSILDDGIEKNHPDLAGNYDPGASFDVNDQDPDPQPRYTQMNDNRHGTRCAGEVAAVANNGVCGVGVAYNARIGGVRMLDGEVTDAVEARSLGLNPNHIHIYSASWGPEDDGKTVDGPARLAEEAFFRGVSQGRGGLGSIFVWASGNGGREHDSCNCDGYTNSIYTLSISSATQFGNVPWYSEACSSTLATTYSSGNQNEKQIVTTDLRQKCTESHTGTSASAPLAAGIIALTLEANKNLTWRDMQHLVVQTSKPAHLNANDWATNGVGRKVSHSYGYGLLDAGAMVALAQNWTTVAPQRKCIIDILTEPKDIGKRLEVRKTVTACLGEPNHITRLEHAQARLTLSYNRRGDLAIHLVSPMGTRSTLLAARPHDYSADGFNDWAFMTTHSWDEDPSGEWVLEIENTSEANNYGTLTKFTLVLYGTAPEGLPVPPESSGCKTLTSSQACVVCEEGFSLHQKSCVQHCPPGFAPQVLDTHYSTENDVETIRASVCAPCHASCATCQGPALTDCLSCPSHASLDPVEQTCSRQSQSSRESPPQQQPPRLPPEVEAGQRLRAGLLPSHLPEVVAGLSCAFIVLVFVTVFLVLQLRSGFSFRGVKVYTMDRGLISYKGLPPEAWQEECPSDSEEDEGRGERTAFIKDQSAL
Outline: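 Fluorogenic cleavage of BOC-RVRR-AMC (2 microM final, Km ~15 µM) was monitored (ex 340, em 450 nm) at 37C after 15 min RT preincubation of 5 nM furin with compounds in HEPES pH 7.0 buffer with CaCl2 and Triton X-100. Percent inhibition was fitted to a 4-parameter Hill curve.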

[15] = test system: Zika virus NS2B-NS3 protease (linked construct); assay: Confirmatory screen NINDS AMC qHTS for Zika virus inhibitors (AID 1347152); note: nearly all actives have a fitted effect of over 70% in size; note: potency is the fitted concentration of half-maximal effect
Outline: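 Concentration-response confirmation used the NINDS linked protease (NS2B hydrophilic domain joined to NS3 protease domain), 1 nM, with a 15-min compound preincubation. Substrate, Nle-KRR-AMC at 10 microM, was read by UV fluorescence before and after 15 min.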

[16] = test system: Zika virus NS2B-NS3 protease (unlinked complex); assay: Confirmatory screen GU AMC qHTS for Zika virus inhibitors (AID 1347153); note: nearly all actives have a fitted effect of over 70% in size;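 for Potency: enzyme at 25 nM with substrate at 10 µM below its Km of 18.3 µM; potency is the fitted concentration of half-maximal effect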
Outline: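 Noncovalent NS2B hydrophilic domain/NS3 protease complex (25 nM) in 10 mM Tris-HCl pH 8.0, 0.01% Tween 20 was preincubated 15 min at room temperature with compounds. Then 10 µM AMC substrate (Km 18.3 µM) was added; fluorescence was read over 15 min and fitted to a 4-parameter Hill equation.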

[17] = Confirmatory screen GU Rhodamine qHTS for Zika virus inhibitors qHTS (AID 1347157)
Outline: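 In dose–response format, inhibition of unlinked protease (25 nM) was measured with 1.5 microM bis-peptide Rhodamine110 substrate. Aprotinin served as the intraplate control.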

[18] = ZIKV-mCherry secondary qHTS for Zika virus inhibitors (AID 1347158); note: top concentration of the series differs between compounds
Outline: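 Vero, 5,000 cells/well, o/n 37 °C; cpd pin-transferred in DMSO; ZIKV-mCherry MOI 1, 48-72 h 37 °C; 32% PFA stock fix, Hoechst; imaged 10x DAPI/mCherry; mCherry+ threshold 450 RFU; % infection.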

O=C(c1ccc(F)c(F)c1Nc1ccc(I)cc1F)N1CC(O)([C@H]2CCCCN2)C1
Potency [1]: inactive
Potency [2]: 2.61 µM (active)
Potency [3]: 14.7 µM (active)
Potency [4]: inactive

COc1cc2ncnc(Nc3cc(Br)c(O)c(Br)c3)c2cc1OC
Potency [5]: inactive
Potency [1]: inactive
Potency [6]: inactive
Potency [7]: inactive
Potency [8]: inactive
Potency [9]: inactive
Potency [4]: inactive
Potency [10]: inactive

COc1cc([C@@H]2c3cc4c(cc3[C@@H](O[C@@H]3O[C@@H]5CO[C@@H](C)O[C@@H]5[C@H](O)[C@@H]3O)[C@H]3COC(=O)[C@H]23)OCO4)cc(OC)c1O
Potency [5]: 5.85 µM (active)
Potency [1]: inactive
Potency [3]: 4.14 µM (active)
Potency [6]: inactive
Potency [11]: 4.65 µM (active)
Potency [8]: 5.22 µM (active)
Potency [9]: 8.27 µM (active)
Potency [4]: inactive

Cc1csc(-c2nnc(Nc3ccc(Oc4ncccc4-c4ccnc(N)n4)cc3)c3ccccc23)c1
Potency [1]: inactive
Potency [6]: inactive
Potency [7]: inactive
Potency [11]: inactive
Potency [9]: inactive
Potency [12]: 6.62 µM (active)
Potency [13]: inactive
Potency [10]: inactive

N#CC1(c2cccc(C(=O)Nc3cc(Oc4ccc5nc(NC(=O)C6CC6)sc5n4)ccc3F)c2Cl)CC1
Potency [14]: inactive
Potency [15]: inactive
Potency [16]: inactive
Potency [4]: 21.5 µM (active)
Potency [17]: 22.1 µM (active)
Potency [13]: 22.4 µM (active)
Potency [10]: inactive

CCOC(=O)[C@H](CCc1ccccc1)N[C@@H](C)C(=O)N1CCCC1C(=O)O (some centres undefined)
Potency [3]: 9.27 µM (active)
Potency [6]: 13.1 µM (active)
Potency [7]: 13.1 µM (active)
Potency [11]: 7.37 µM (active)
Potency [8]: 11.7 µM (active)
Potency [12]: inactive
Potency [14]: inactive
Potency [15]: inactive
Potency [16]: inactive

CCOC(=O)[C@H]1O[C@H]1C(=O)N[C@@H](CC(C)C)C(=O)NCCC(C)C
Potency [4]: inactive

O=C(Nc1ccccc1)Nc1ccc(-c2ccc(C(=O)[C@H]3CCC[C@H]3C(=O)O)cc2)cc1
Potency [14]: 34 µM (active)
Potency [15]: 24.1 µM (active)
Potency [16]: 24.1 µM (active)

CC1(C)CC(=O)c2c(C(F)(F)F)nn(-c3ccc(C(N)=O)c(NC4CCC(O)CC4)c3)c2C1 (centres undefined)
Potency [2]: 0.185 µM (active)
Potency [3]: 0.369 µM (active)
Potency [7]: 0.261 µM (active)
Potency [11]: 0.369 µM (active)
Potency [12]: 0.264 µM (active)
Potency [4]: inactive
Potency [13]: inactive
Potency [10]: inactive

CCCCOCCOc1nc(-c2ccc(C(=O)O)c(F)c2)sc1C
Potency [14]: 12.1 µM (active)
Potency [15]: 19.2 µM (active)
Potency [16]: 12.1 µM (active)

O=S(=O)(NCCNCC=Cc1ccc(Br)cc1)c1cccc2cnccc12
Potency [4]: inactive

CC[C@H](C)n1cc(C)c2c(C(=O)NCc3c(C)cc(C)[nH]c3=O)cc(-c3ccc(N4CCNCC4)nc3)cc21
Potency [14]: 27 µM (active)
Potency [15]: 27.1 µM (active)
Potency [16]: 27.1 µM (active)
Potency [4]: 21.5 µM (active)

Nc1ncnc2c1ncn2[C@@H]1O[C@H](CO)[C@@H](O)[C@@H]1O
Potency [2]: 10.4 µM (active)
Potency [3]: 14.7 µM (active)
Potency [11]: 11.7 µM (active)
Potency [8]: 9.27 µM (active)
Potency [12]: inactive
Potency [4]: inactive

CC(C)(C)c1[nH]cnc1C=c1[nH]c(=O)c(=Cc2ccccc2)[nH]c1=O
Potency [3]: 0.0227 µM (active)
Potency [6]: 0.018 µM (active)
Potency [7]: 0.016 µM (active)
Potency [11]: 0.0202 µM (active)

O=C(O)Cc1cccc(OCCCN(Cc2cccc(C(F)(F)F)c2Cl)CC(c2ccccc2)c2ccccc2)c1
Potency [14]: 7.62 µM (active)
Potency [15]: 19.2 µM (active)
Potency [16]: 17.1 µM (active)

COc1cc(Cl)cn2c(-c3cccc(NC4CNC4)n3)cnc12
Potency [14]: 27.1 µM (active)
Potency [15]: 27.1 µM (active)
Potency [16]: inactive

O=S(=O)(O)c1ccc2cc(N=Nc3cc(S(=O)(=O)O)c4cccnc4c3O)ccc2c1
Potency [14]: inactive
Potency [17]: 1.39 µM (active)
Potency [13]: 0.794 µM (active)
Potency [10]: 1.26 µM (active)

O=c1cc(-c2ccc(O)c(O)c2)oc2cc(O)cc(O)c12
Potency [14]: inactive
Potency [4]: inactive
outcome [18]: inactive

Cc1ccc(C2=Nc3ccc(Cl)cc3OC2)cc1
Potency [4]: inactive

CC(C)C[C@@H](N)[C@H](O)C(=O)N[C@H](C(=O)N[C@H](C(=O)N[C@@H](CC(=O)O)C(=O)O)C(C)C)C(C)C
Potency [4]: inactive

C[C@H]1COC2=C1C(=O)C(=O)c1c2ccc2c1CCCC2(C)C
Potency [16]: 21.5 µM (active)
outcome [18]: inactive

CCCCC[C@H](O)C=C[C@H]1[C@H](O)CC(=O)[C@H]1CCCCCCC(=O)O
Potency [14]: inactive
Potency [15]: inactive
Potency [16]: inactive

O=C(Nc1cccc2c(=O)cc(-c3nn[nH]n3)oc12)c1ccc(OCCCCc2ccccc2)cc1
Potency [14]: 30.4 µM (active)
Potency [15]: 5.41 µM (active)
Potency [16]: 6.81 µM (active)
Potency [4]: 8.91 µM (active)

C=CC[N+]1([C@H]2C[C@H]3[C@@H]4CC[C@H]5C[C@H](O)[C@@H](N6CCOCC6)C[C@]5(C)[C@@H]4CC[C@]3(C)[C@H]2OC(C)=O)CCCC1
Potency [4]: inactive
